Results on 14 compounds are retold here after PubChem BioAssay (NCATS).

Assay [1] has as its target Lysosomal acid glucosylceramidase (Homo sapiens) (UniProt P04062). The assay can be described thus: Glucocerebrosidase-p2 (AID 348; in the data active = potency below about 10 µM; also: potency is read from the fitted curve at half-maximal effect). To be noted: purified GBA, blue fluorogenic substrate, 40 min. Summed up: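 Compounds titrated from 0.6 nM upwards against 0.2 nM enzyme in pH 5.9 citric acid/KH2PO4, taurocholate, tween-20; blue fluorogenic substrate 80 uM, 40 min room temperature, stopped and read Ex 365/Em 440 for AC50.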

Assay [2] is described as follows: AP1 Signaling Pathway (AID 357).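 Also: ME-180 reporter cells stimulated with EGF at its EC50 level; % is scaled to controls: 0 for no effect and ±100 for the full control effect.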 The settings on record: ME-180 AP-1-bla reporter, EGF-induced, beta-lactamase ratio, 5 h; at 7.69 µM (top of the series) unless noted. A digest of the protocol:
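Read-out was the 460nm/530nm emission ratio (excitation 405nm) after CCF4 loading for 2.5 hours at room temperature. Cells carried an AP-1-driven beta-lactamase reporter, were stimulated with EC50 EGF plus compound for 5 hours, and AC50 values came from titrations.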

Assay [3] deals with Cytochrome P450 1A2 (Homo sapiens) (UniProt P05177). The assay can be described thus: p450-cyp1a2 (AID 410; calls by dose curve; also: potency is read from the fitted curve at half-maximal effect;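 as to activity change, negative = inhibition: -100% = full effect of reference inhibitor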). To be noted: recombinant CYP1A2, luciferin-ME demethylation, luminescence; series mostly up to 11.4 µM. A digest of the protocol:
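Human CYP1A2 (20nM) demethylated Luciferin-ME at its Km (100uM) in 100mM KPO4. After 10 min compound preincubation, NADPH regeneration ran the reaction 60 min at room temperature. Luciferin was read by luminescence, normalized to 57 uM furafylline.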

Assay [4] is described as follows: NFAT Signaling Pathway (AID 444).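 Also: carbachol stimulus at about its EC50 of 1 µM final; % is scaled to controls: 0 for no effect and ±100 for the full control effect.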 The settings on record: Jurkat NFAT-bla M1, carbachol, beta-lactamase ratio, 5 h; at 7.69 µM (top of the series) unless noted. Summed up:
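Jurkat cells carrying an NFAT-driven β-lactamase reporter and co-transfected muscarinic M1 receptor were treated with compound plus carbachol (1 uM final, an EC50 level) for 5 h at 37 °C. CCF4 loading followed for 1 h at RT; 460/530 nm ratio gave %activity.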

The nature of assay [5]: Stat Signaling Pathway (AID 446).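 Also: ME-180 cervical cancer cells given 40 pM IL-6 alongside compound; SIE-controlled beta-lactamase reporter measured as 460/530 nm FRET emission ratio; % is scaled to controls: 0 for no effect and ±100 for the full control effect.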 The settings on record: ME-180 SIE beta-lactamase reporter, IL-6 stimulated, 5 h; at 7.69 µM (top of the series) unless noted. Summed up:
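Reporter line: ME-180 cervical carcinoma, SIE-beta-lactamase. Treatment: compound with 40 pM IL-6, 5 hrs, 37 C, in low-serum OPTI-MEM with 10 mM HEPES pH 7.3. Detection: 460/530 nm fluorescence.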

Assay [6] concerns the target Glucocorticoid receptor (Homo sapiens) (UniProt P04150). The assay can be described thus: GR-GFP Redistribution (AID 450;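 active = compounds whose dose series gives a full or clear partial fitted curve of increased nuclear translocation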; also: potency is read from the fitted curve at half-maximal effect). To be noted: U2OS GR-GFP nuclear translocation, laser cytometry, 2 h.
Assay [7] shares this target. The assay can be described thus: GR-EFC Redistribution (AID 451; calls by dose curve; also: potency is read from the fitted curve at half-maximal effect). The settings on record: CHO-K1 GR-EFC translocation, beta-gal luminescence, 2 h. A digest of the protocol: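 CHO-K1 cells stably expressing nuclear-localized β-gal enzyme acceptor and GR fused C-terminally to the enzyme donor fragment; ligand-driven nuclear translocation restores β-gal by complementation. Compounds titrated up to 46 uM final, 2 h at 37 °C; luminescence read.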

Assay [8] has as its target Mitogen-activated protein kinase 10 (Mus musculus) (UniProt Q61831). The assay can be described thus: JNK3 AlphaScreen Assay (AID 530).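 Also: kinase came from lysate of stimulated human HepG2 cells; % is scaled to controls: 0 for no effect and ±100 for the full control effect.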 The settings on record: JNK3 lysate, c-Jun phosphorylation; series mostly up to 11.4 µM. Summed up: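 JNK3 came from HepG2 lysates pre-activated with IL-1beta and TNF-alpha and phosphorylated biotinylated GST-cJun (1-79) at 10 uM ATP, pH 7.6, room temperature. Compounds were titrated. AlphaScreen signal used anti-phospho-cJun (Ser73) antibody.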
For orientation: Alpha assays give light when donor and acceptor beads are brought close together.

In assay [9] the target is 3',5'-cyclic-AMP phosphodiesterase 4B (Homo sapiens) (UniProt Q07343). The assay can be described thus: qHTS Assay for Inhibitors of PDE-IV (AID 607; active = well fitted activation curve with a large enough effect in the main read-out, with a control signal flat, not every such curve was filed as active; also: % of control where 0% means no effect). The settings on record: HEK293 ACTOne CNG channel cells, membrane potential fluorescence; series mostly up to 22.9 µM. Summed up:
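Cell-based read-out of cAMP via a modified cyclic nucleotide-gated channel and membrane potential dye (535/590 nm) in HEK293 cells expressing PDE4 endogenously. Compounds tested up to 22.9 uM final; 100 uM RO 20-1724 reference.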

Assay [10] in a line: qHTS Assay for Identification of Small Molecule Agonists for Hypoxia Response Element Signaling Pathway (AID 914; active = well fitted activation curve with a large enough effect in the signal ratio, with a control signal flat, not every such curve was filed as active; the % refers to the signal ratio; also: % of control where 0% means no effect). To be noted: ME-180 (cervical carcinoma) HRE-bla reporter, beta-lactamase ratio, CoCl2, 17 h; activation: hits give high values. Summed up:
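Cells were plated overnight, pin-dosed with compound in a titration series, co-stimulated with EC50 CoCl2 and incubated 17 hours at 37 degrees Celsius. CCF4 substrate was then loaded, and AC50 values came from the 460nm/530nm ratio.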
Background: In qHTS, concentration-response curves come from the screen itself.

The target in assay [11] is Cytochrome P450 2C19 (Homo sapiens) (UniProt P33261). The assay can be described thus: qHTS Assay for Inhibitors and Substrates of Cytochrome P450 2C19 (AID 899; active = well fitted inhibition curve with a large enough effect; also: potency is read from the fitted curve at half-maximal effect; nearly all actives have a fitted effect of over 60% in size). To be noted: recombinant CYP2C19, luciferin-H EGE luminescence; series mostly up to 11.4 µM. A digest of the protocol:
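Human CYP2C19 (5nM) with Luciferin-H EGE at 10uM (its KM) in 50mM KPO4 was preincubated with compound for 10 min at 37C. NADPH regeneration started a 60 min 37C reaction. Luciferin was read by luminescence, normalized to 57uM ketoconazole.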

A number with no mark means an inactive call. Records with an inconclusive call do not appear. Active and inactive are the calls of the source. Unless noted, calls follow the shape of the dose curve; as a rule, active = well fitted curve in either direction with a large enough effect (not every such curve was filed as active); inconclusive = small, poorly fitted or top-dose-only effect, or another doubt; inactive = flat fitted curve, though single readings scatter.

Chain of Lysosomal acid glucosylceramidase (Homo sapiens) (P04062 whole entry, looked up): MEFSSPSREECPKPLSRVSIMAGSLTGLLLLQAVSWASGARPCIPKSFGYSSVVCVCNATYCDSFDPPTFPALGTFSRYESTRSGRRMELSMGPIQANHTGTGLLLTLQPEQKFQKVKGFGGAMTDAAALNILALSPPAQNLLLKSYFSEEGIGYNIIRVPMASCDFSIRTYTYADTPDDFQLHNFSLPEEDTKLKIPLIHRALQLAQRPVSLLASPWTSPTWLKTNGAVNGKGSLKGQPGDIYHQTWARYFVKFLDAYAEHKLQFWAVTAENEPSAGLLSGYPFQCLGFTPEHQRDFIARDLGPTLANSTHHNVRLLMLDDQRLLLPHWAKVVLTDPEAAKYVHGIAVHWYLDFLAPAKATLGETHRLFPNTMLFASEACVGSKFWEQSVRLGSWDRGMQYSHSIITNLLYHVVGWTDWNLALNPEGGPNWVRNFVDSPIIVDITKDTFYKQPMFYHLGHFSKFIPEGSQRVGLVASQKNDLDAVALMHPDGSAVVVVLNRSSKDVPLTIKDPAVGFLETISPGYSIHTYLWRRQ
Chain of 3',5'-cyclic-AMP phosphodiesterase 4B (Homo sapiens) (Q07343 whole entry, looked up): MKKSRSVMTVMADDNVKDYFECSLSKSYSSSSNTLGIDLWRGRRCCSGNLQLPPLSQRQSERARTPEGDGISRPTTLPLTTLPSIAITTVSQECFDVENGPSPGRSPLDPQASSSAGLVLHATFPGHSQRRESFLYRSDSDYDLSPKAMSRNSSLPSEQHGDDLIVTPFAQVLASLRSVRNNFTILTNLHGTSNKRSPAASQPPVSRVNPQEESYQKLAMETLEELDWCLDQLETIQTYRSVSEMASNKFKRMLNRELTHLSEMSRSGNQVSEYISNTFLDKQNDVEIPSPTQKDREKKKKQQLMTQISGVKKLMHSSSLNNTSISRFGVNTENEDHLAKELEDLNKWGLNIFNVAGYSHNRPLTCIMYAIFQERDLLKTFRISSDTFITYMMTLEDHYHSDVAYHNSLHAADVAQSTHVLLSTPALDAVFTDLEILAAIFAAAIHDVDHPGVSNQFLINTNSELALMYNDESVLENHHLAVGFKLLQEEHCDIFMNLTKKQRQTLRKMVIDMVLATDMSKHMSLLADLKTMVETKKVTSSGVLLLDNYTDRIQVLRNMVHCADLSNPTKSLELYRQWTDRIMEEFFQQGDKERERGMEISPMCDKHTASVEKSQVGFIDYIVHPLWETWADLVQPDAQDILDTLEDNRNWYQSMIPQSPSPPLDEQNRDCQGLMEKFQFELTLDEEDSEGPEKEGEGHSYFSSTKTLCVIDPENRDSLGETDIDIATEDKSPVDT
Chain of Cytochrome P450 1A2 (Homo sapiens) (P05177 whole entry, looked up): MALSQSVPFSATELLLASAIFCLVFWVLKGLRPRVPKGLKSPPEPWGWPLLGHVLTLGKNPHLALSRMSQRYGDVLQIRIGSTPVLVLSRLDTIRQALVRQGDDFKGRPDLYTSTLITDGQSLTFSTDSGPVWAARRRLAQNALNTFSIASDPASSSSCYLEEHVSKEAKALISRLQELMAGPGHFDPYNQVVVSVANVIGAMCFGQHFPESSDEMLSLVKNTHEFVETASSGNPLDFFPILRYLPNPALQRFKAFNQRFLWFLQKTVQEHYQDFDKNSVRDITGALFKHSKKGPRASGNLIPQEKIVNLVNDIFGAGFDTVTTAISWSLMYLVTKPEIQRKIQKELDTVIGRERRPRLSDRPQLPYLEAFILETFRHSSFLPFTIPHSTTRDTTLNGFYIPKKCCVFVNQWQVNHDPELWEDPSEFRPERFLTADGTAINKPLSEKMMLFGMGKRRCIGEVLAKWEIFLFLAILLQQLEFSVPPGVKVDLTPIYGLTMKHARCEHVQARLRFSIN
Chain of Glucocorticoid receptor (Homo sapiens) (P04150 whole entry, looked up, the tested form may be a part): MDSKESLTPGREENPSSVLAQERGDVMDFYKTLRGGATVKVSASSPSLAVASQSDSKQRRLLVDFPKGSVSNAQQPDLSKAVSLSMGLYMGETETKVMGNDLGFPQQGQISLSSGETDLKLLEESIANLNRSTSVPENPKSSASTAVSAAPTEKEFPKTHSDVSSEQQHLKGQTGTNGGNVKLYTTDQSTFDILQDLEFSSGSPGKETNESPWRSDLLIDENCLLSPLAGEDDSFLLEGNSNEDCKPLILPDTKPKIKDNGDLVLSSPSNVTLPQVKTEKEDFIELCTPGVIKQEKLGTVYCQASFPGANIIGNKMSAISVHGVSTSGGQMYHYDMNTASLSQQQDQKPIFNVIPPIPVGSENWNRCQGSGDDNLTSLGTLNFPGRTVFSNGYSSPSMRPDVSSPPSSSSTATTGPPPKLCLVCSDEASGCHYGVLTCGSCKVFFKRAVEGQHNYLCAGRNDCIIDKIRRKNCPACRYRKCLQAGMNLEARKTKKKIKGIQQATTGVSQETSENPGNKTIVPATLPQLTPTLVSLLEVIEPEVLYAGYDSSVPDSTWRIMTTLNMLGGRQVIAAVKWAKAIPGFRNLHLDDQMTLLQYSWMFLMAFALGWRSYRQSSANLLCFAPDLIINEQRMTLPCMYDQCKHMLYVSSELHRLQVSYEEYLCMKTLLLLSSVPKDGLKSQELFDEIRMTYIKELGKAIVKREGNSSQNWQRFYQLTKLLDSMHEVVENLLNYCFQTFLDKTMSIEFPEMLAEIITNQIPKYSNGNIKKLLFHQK
Chain of Cytochrome P450 2C19 (Homo sapiens) (P33261 whole entry, looked up): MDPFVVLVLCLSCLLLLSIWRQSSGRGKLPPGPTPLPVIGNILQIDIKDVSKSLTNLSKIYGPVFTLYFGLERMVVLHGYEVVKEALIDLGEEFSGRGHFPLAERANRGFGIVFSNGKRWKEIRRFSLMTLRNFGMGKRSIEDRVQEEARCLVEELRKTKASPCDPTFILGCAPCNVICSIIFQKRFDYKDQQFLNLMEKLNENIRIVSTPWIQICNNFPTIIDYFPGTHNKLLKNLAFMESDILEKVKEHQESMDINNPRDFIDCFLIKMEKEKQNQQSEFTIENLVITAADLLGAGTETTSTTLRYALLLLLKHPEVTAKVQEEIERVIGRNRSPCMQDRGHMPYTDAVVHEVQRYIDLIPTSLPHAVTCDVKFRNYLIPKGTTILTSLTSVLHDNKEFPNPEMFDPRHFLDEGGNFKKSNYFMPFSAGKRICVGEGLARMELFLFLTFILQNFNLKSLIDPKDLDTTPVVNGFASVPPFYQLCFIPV

For `Cc1ccc(S(=O)(=O)Oc2cc(S(=O)(=O)O)cc3cc(S(=O)(=O)O)cc(N)c23)cc1`, the Potency in assay [1] is over 11.4 µM; in assay [3], 2 µM (active); in [6], over 46 µM; in assay [7] it was over 9.22 µM. The activity change, negative = inhibition in [2] is 8.2%; in assay [4], 1.61%. In addition, the activity, negative = inhibition in [5] was 11.7%. For the same compound, the Potency result in [8] and in assay [9] was “inactive” throughout. Moreover, the activation in [10] is -7.4%.
For the compound `Cn1cnc([N+](=O)[O-])c1Sc1nc(N)nc2c1ncn2Cc1ccccc1`, the Potency in [1] was over 11.4 µM; in [3] it was 3.16 µM (active); in assay [6], over 46 µM; in [7], over 9.22 µM. Also, the activity change, negative = inhibition in assay [2] was 0.181%; in assay [4] it was -1.11%. Besides, the activity, negative = inhibition in assay [5] is 1.04%. Moreover, the Potency result in [8] and in assay [9] was “inactive” each time. Moreover, the activation in assay [10] is -1.88%.
As to `C/C(=N/S(=O)(=O)c1ccc(Cl)c(Cl)c1)OCC(C)(C)C`, the Potency in assay [1] is over 11.4 µM; in [6] it was over 46 µM; in [7] it was over 9.22 µM. The activity change, negative = inhibition is 2.66% in [2] and 20% in [4]. In addition, the Potency entry in [3], in [8] and in [9] was “inactive” in each case. Besides, the activity, negative = inhibition in assay [5] was 1.9%. For the same compound, in [10], the activation was 8.96%.
Take `NC(=O)Nc1n[nH]c(-c2ccccc2)n1`: the Potency in assay [1] is over 11.4 µM; in assay [3], 3.16 µM (active); in [6], over 46 µM; in assay [7], over 9.22 µM. For the same compound, the activity change, negative = inhibition in [2] was 4.22%; in [4], -3.57%. Besides, the activity, negative = inhibition in [5] was 2.91%. Besides, the Potency entry in assay [8] and in assay [9] was “inactive” in each case. For the same compound, the activation in assay [10] is 12.6%.
On to `N=C(N)SCc1cc(Cl)cc(Cl)c1O`, for which the Potency in assay [1] was over 11.4 µM; in assay [3], 5.01 µM (active); in [6], over 46 µM; in assay [7] it was over 9.22 µM. The activity change, negative = inhibition in [2] is 3.73%; in assay [4], 5.42%. Moreover, the activity, negative = inhibition in [5] was 2.98%. Besides, the Potency entry in assay [8] and in assay [9] was “inactive” in each case. In addition, the activation in assay [10] was -24.5%.
As to `CC(=O)O[C@]1(C)N=NC2(CCCCC2)O1`, the Potency in assay [1] is over 11.4 µM; in assay [6], over 46 µM; in assay [7], over 9.22 µM. The activity change, negative = inhibition was 0.791% in assay [2] and 3.95% in [4]. The Potency result in assay [3], in assay [8] and in assay [9] was “inactive” throughout. For the same compound, the activity, negative = inhibition in [5] is 16.1%. In addition, the activation in assay [10] was 14.3%.
In the case of `CC(C)CCC[C@@H](C)[C@@H]1CC[C@@H]2[C@H]3CC[C@H]4C[C@@H](N)CC[C@@]4(C)[C@@H]3CC[C@]21C`, the Potency in [1] was over 11.4 µM; in [6] it was over 46 µM; in assay [7], over 9.22 µM. Besides, the activity change, negative = inhibition is 13.1% in [2] and 26.8% in assay [4]. Moreover, the Potency result in assay [3], in assay [8] and in assay [9] was “inactive” in each case. Also, the activity, negative = inhibition in assay [5] was 11.5%. Moreover, the activation in [10] is 7.37%.
With `c1ccc2c(CSCc3cccc4ccccc34)cccc2c1`, the Potency in [1] is over 11.4 µM; in assay [3] it was 3.98 µM (active); in assay [6], over 46 µM; in [7], over 9.22 µM; in [11] it was 126 nM (active). The values for the activity change, negative = inhibition in assay [2] and in assay [4] were 6.44% and -28.7%, respectively. In addition, the activity, negative = inhibition in assay [5] was 17.1%. For the same compound, the Potency result in assay [8] and in assay [9] was “inactive” in each case.
`Nc1ccc(S(=O)(=O)NCc2nccs2)cc1`: the Potency is over 11.4 µM in assay [1], over 46 µM in assay [6], over 9.22 µM in assay [7] and 79.4 nM (active) in assay [11]. For the same compound, the activity change, negative = inhibition in assay [2] is -6.48%; in assay [3], -10.5% [at 2.29 µM]; in assay [4], 7.98%. The activity, negative = inhibition in [5] was -1.21%. Also, the Potency entry in assay [8] and in assay [9] was “inactive” in each case.
As for `COc1ccc2cc(C(=O)CCC(=O)O)ccc2c1`, the Potency in assay [1] was over 11.4 µM; in assay [3], 0.794 µM (active); in assay [6], over 46 µM; in [7], over 9.22 µM; in assay [11] it was 2000 nM (active). Besides, the values for the activity change, negative = inhibition in [2] and in [4] were 1.75% and 19.6%, respectively. For the same compound, the activity, negative = inhibition in assay [5] is 6.44%. In addition, the Potency entry in assay [8] and in assay [9] was “inactive” in each case.
On to `CN(C)Cc1ccc(O)c(CN(C)C)n1`, for which the Potency in assay [1] was over 11.4 µM; in assay [6] it was over 46 µM; in assay [7], over 9.22 µM. Also, the activity change, negative = inhibition is 1.16% in assay [2] and 4.31% in assay [4]. In addition, the Potency result in assay [3], in [8] and in [9] was “inactive” each time. In addition, the activity, negative = inhibition in assay [5] was 0.249%. Also, in [10], the activation was 2.88%.
As for `N=c1nc(N)nc(N)n1-c1ccc(S(N)(=O)=O)cc1`, the Potency in assay [1] was over 11.4 µM; in assay [6], over 46 µM; in [7], over 9.22 µM. Besides, the results for the activity change, negative = inhibition in assay [2], in [3] and in assay [4] were 4.82%, -3.8% [at 2.29 µM] and 9.5%, respectively. Also, the activity, negative = inhibition in assay [5] is 6.13%. Further, the Potency entry in assay [8] and in [9] was “inactive” throughout. Also, the activation in assay [10] is 8.62%.
With `O=C(O)/C=C\C(=O)Nc1ccccn1`, the Potency in assay [1] is over 11.4 µM; in assay [6], over 46 µM; in assay [7], over 9.22 µM. Also, the activity change, negative = inhibition was 1.01% in assay [2] and 11.9% in assay [4]. Also, the Potency entry in assay [3], in [8] and in assay [9] was “inactive” in each case. Further, the activity, negative = inhibition in assay [5] is -1.9%. The activation in assay [10] is 4.82%.
For `OCCCSCCO`, the Potency in [1] is over 11.4 µM; in [6], over 46 µM; in assay [7], over 9.22 µM. For the same compound, the activity change, negative = inhibition in assay [2] was 5.52%; in assay [3], -19.1% [at 2.29 µM]; in assay [4] it was 7.44%. For the same compound, in [5], the activity, negative = inhibition is -0.432%. For the same compound, the Potency result in assay [8] and in assay [9] was “inactive” throughout. Besides, the activation in assay [10] was 7.65%.
